Compounds with a hit are over-represented: about 9.5% of the library has one in this group of screens.
NS1 function inh – qHTS Assay for Inhibitors of Influenza NS1 Protein Function. Potency, µM (doses to about 46.1 µM), for the others: top-dose activity, positive = more growth. hit rate 0.4% among 270,000; note: actives are rising curves; nearly all actives have a fitted effect of over 50% in size
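S. cerevisiae expressing influenza A NS1, grown in glucose, washed, then diluted 1:100 into pH 6.0 -URA galactose medium with 23 nl compound. Growth recovery read as OD600; NS1-free strain serves as control.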
SARS PLpro yeast – qHTS of Yeast-based Assay for SARS-CoV PLP; S. cerevisiae expressing SARS-CoV PLpro, growth rescue; Potency, µM (highest dose often 32.9 µM), for inactives: at the top dose activity, positive = growth rescue, hits mostly activators; hit rate 0.19% among 330,000; AID 485353, 2010; note: 0% is about no effect; nearly all actives have a fitted effect of over 55% in size
Pf growth 48h – Primary qHTS for delayed death inhibitors of the malarial parasite plastid, 48 hour incubation; Potency, µM (titrated, usually from 28.7 µM), inactives show top-dose activity change, negative = inhibition, actives largely listed as inhibitors; hit rate 5.9% among 310,000; P. falciparum luciferase growth in erythrocytes, 48 h; AID 504832, 2011; active = well fitted inhibition curve with a large enough effect; inconclusive = small, poorly fitted or top-dose-only effect, or another doubt; inactive = no such curve, though single readings can be large or run the other way; note: % is set by controls: 0 for no effect and ±100 for the full control effect
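Cell-based growth assay: transgenic P. falciparum expressing firefly luciferase, cultured in red cells within RPMI 1640 containing 0.5% w/v Albumax, 24 mM bicarbonate and gentamycin. A drop in luciferase activity indicates inhibition.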
RE007 growth inh – qHTS Assay for Inhibitors of the HIV-1 protein Vpr. S. pombe RE007 Vpr strain, BacTiter-Glo ATP luminescence, 24 h. Potency, µM (top dose mostly 92.2 µM), inactives show at the highest dose activity change, negative = less growth, actives largely listed as inhibitors. hit rate 0.21% among 360,000; active = well fitted falling curve with a large enough effect; inconclusive = small, poorly fitted or top-dose-only effect; inactive = no such curve, though single readings can be large or run the other way; note: % is set by controls: 0 for no effect and ±100 for the full control effect; nearly all actives have a fitted effect of over 50% in size
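Fission yeast RE007 carrying one integrated HIV-1 vpr copy, seeded at OD 0.01 in PMG+AL medium with 23 nL pinned compound. Grown 24 h at 30 degrees; viability read by BacTiter-Glo luminescence after 5 min.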
Pf growth 96h – Primary qHTS for delayed death inhibitors of the malarial parasite plastid, 96 hour incubation. P. falciparum luciferase reporter growth, 96 h. Potency, µM (titrated, usually from 28.7 µM), for the others: at the highest dose activity change, negative = inhibition, actives largely listed as inhibitors. hit rate 6.9% among 320,000. AID 504834, 2011; active = well fitted inhibition curve with a large enough effect; inconclusive = small, poorly fitted or top-dose-only effect, or another doubt; inactive = no such curve, though single readings can be large or run the other way; note: % is set by controls: 0 for no effect and ±100 for the full control effect
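Cell-based qHTS: luciferase-tagged P. falciparum in erythrocytes (2% hematocrit, 0.05% parasitemia final) incubated with compounds for 96 hours, 37 C, 5% CO2; luciferase detection reagent then added and luminescence measured.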
The depositor's hits bear a star; [ ] = remark or other dose. Unless noted, calls come from the whole dose curve. Potency is the fitted concentration of half-maximal effect.

How did CCOC(=O)c1cnc2c(N=Nc3cccc(Cl)c3)c(N)nn2c1N do in these assays?
NS1 function inh: 1%; SARS PLpro yeast: 5%; Pf growth 48h: 13%; Pf growth 96h: 0.66µM*

Results for COc1ccc(-c2cc(C(=O)Nc3c(F)cc(F)cc3Br)no2)cc1 ?
NS1 function inh: 0%; SARS PLpro yeast: -1%; Pf growth 48h: 30%; RE007 growth inh: 8%; Pf growth 96h: 8.3µM*

Results for COC(=O)C1=CN(C2CCCCC2)C=C(C(=O)OC)C1c1ccc2c(c1)OCO2 ?
NS1 function inh: -4%; SARS PLpro yeast: 1%; Pf growth 48h: inconclusive; RE007 growth inh: -5%; Pf growth 96h: -18%

How did CCS(=O)(=O)Nc1ccc(C2=NN(C(=O)c3ccccc3)C(c3cccs3)C2)cc1 (stereo unspecified) do in these assays?
NS1 function inh: 2%; SARS PLpro yeast: 1%; Pf growth 48h: inconclusive; RE007 growth inh: 4%; Pf growth 96h: inconclusive

What do the screens show for `Cc1c(NC(=O)CN2CCN(c3ccc(O)cc3)CC2)c(=O)n(-c2ccccc2)n1C`?
SARS PLpro yeast: 0%; Pf growth 48h: inconclusive; RE007 growth inh: 0%; Pf growth 96h: 6.6µM*

How did Cc1nn2c3c(cnc2c1-c1ccccc1)C(=O)CC(c1ccccc1)C3 (stereo unspecified) do in these assays?
NS1 function inh: 3%; SARS PLpro yeast: 3%; Pf growth 48h: inconclusive; RE007 growth inh: -3%; Pf growth 96h: inconclusive

What do the screens show for `C=CCN1C(=O)c2ccc(C(=O)N3CCN(S(=O)(=O)c4cccc(Cl)c4)CC3)cc2C1=O`?
NS1 function inh: 7%; SARS PLpro yeast: inconclusive; Pf growth 48h: 10µM*; RE007 growth inh: -6%; Pf growth 96h: 13µM*

How did CSCCC(NS(=O)(=O)c1cccc(C(F)(F)F)c1)C(=O)Nc1ccccc1N1CCCC1 (stereo unspecified) do in these assays?
SARS PLpro yeast: 0%; Pf growth 48h: inconclusive; RE007 growth inh: 3%; Pf growth 96h: 15µM*

How did COc1cc(CN2CCN(c3cc(C)ccc3C)CC2)ccc1O do in these assays?
NS1 function inh: 0%; SARS PLpro yeast: 3%; Pf growth 48h: 10µM*; RE007 growth inh: -12%

What do the screens show for `CCCCCOc1ccc(Br)cc1CSC(=N)N`?
NS1 function inh: -9%; SARS PLpro yeast: 0%; Pf growth 48h: 10µM*; RE007 growth inh: -26%; Pf growth 96h: inconclusive

How did COc1cc(C(=O)N2CCCC(c3cc(C(=O)NCc4ccc(F)cc4)no3)C2)cc(OC)c1C (stereo unspecified) do in these assays?
RE007 growth inh: 4%

Results for CC(C)(C)c1ccc(-c2csc(NNC3=NCCCCC3)n2)cc1 ?
NS1 function inh: 2%; SARS PLpro yeast: -8%; Pf growth 48h: 10µM*; RE007 growth inh: 3%

How did C=CCn1c(SCc2c(C)noc2C)nc2sc3c(c2c1=O)CCCC3 do in these assays?
NS1 function inh: -52%; SARS PLpro yeast: -8%; Pf growth 48h: 13µM*; RE007 growth inh: 10%; Pf growth 96h: 2.1µM*

Results for O=C(Nc1ccc2c(c1)OCO2)C1CCCN1C(=O)Nc1ccccc1 (stereo unspecified) ?
NS1 function inh: 5%; SARS PLpro yeast: 2%; Pf growth 48h: -6%; RE007 growth inh: 4%; Pf growth 96h: -4%

What do the screens show for `O=C(c1ccccc1)c1cc(Cl)ccc1N1C(=O)C=CC1=O`?
SARS PLpro yeast: -5%; Pf growth 48h: 7%; RE007 growth inh: 25µM*; Pf growth 96h: 24%

How did O=C(c1ccco1)N1CCC(c2nc(-c3ccccc3Cl)no2)CC1 do in these assays?
NS1 function inh: -64%; SARS PLpro yeast: -8%; Pf growth 48h: -5%; RE007 growth inh: 8%; Pf growth 96h: 0%

What do the screens show for `N/C(=N\OC(=O)c1ccc2c(c1)OCO2)c1cccc([N+](=O)[O-])c1`?
NS1 function inh: -1%; SARS PLpro yeast: -1%; Pf growth 48h: 2%; RE007 growth inh: -19%; Pf growth 96h: 111%

Assay outcomes from PubChem.
